# Source: PubChem BioAssay (EPA / NIEHS)
# Records with an inconclusive call do not appear. The source made the active and inactive calls. Rule for the calls, unless noted: active = hit-call score of the fitted dose curve at least 0.9, where 1 is the maximum; inactive = score below 0.9.
# Columns and labels:
# [1] = CCTE_Shafer_MEA_acute_spike_number: CCTE's Neural Acute Assay for Total Number of Spikes, Shafer Lab (AID 2284008);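 for AC50: curve fitted for decrease in spike count so AC50 reflects inhibitors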
# In short: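 Total spike count from 40 min recordings before and during compound exposure (0.03-40 uM), given as per-well percent change. Cortical cultures from rat, DIV 13 or 15, 37 C; adaptive detection threshold 8x rms noise.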
# [2] = CCTE_Shafer_MEA_acute_firing_rate_mean: CCTE's Neural Acute Assay for Mean Firing Rate, Shafer Lab (AID 2284009);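 note: analyzed for loss of signal so actives lower firing rate relative to DMSO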
# In short: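 Read-out: well-mean spike rate (spikes/recording length/electrodes), % change from 40 min pre-dose baseline to 40 min with compound. Rat cortical cultures, DIV 13 or 15, 37 C; 0.03-40 uM; DMSO as negative control.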
# [3] = target: Nucleoli Translocation, AR (gene 367) (UniProt P10275); test: UPITT_HCI_U2OS_AR_TIF2_Nucleoli_Antagonist: University of Pittsburgh U2OS Androgen Receptor-Transcriptional Intermediary Factor 2 (AR-TIF2) Antagonism High Content Imaging Assay for Nucleoli Translocation (AID 2283997; active = hit-call score of the fitted dose curve at least 0.9, where 1 is the maximum)
# Nucleoli Translocation, AR (gene 367), sequence (P10275 whole entry, looked up): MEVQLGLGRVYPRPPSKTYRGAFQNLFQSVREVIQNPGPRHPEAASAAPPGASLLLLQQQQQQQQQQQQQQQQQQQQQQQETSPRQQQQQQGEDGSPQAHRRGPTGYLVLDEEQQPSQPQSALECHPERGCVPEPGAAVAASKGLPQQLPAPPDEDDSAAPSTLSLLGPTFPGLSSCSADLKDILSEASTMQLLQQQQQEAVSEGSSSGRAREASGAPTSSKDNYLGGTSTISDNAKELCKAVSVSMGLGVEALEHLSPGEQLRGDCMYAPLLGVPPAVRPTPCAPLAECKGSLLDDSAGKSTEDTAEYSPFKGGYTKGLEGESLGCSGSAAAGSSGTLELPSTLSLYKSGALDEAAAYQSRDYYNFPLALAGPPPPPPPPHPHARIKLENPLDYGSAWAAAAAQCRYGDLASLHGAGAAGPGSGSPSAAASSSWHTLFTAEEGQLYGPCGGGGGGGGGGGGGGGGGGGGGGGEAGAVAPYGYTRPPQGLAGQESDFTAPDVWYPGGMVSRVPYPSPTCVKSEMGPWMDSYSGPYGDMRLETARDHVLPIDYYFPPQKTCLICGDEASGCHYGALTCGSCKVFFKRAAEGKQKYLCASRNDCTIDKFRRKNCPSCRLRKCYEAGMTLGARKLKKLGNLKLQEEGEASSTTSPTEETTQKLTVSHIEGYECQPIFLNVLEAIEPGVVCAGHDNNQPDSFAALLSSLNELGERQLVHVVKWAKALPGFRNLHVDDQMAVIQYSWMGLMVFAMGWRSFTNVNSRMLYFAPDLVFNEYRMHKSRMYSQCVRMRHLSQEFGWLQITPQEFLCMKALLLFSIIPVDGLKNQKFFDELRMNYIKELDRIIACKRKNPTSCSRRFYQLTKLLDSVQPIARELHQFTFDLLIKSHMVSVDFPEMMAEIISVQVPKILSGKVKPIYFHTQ
# In short: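 U2OS cells expressing RFP-tagged human AR and GFP-tagged TIF2 were imaged by high-content fluorescence microscopy for red AR signal in the nucleolar region. Compounds were screened at 20 uM final (0.2% DMSO), with activity fitted relative to DHT as baseline.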
# [4] = target: Ratio of Nucleoli Translocation and Cytoplasm, AR (gene 367) (UniProt P10275); test: UPITT_HCI_U2OS_AR_TIF2_Nucleoli_Cytoplasm_Ratio_Agonist: University of Pittsburgh U2OS Androgen Receptor-Transcriptional Intermediary Factor 2 (AR-TIF2) Agonism High Content Imaging Assay for Ratio of Nucleoli Translocation and Cytoplasm (AID 2284000; active = hit-call score of the fitted dose curve at least 0.9, where 1 is the maximum;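 note: hits raise the red nucleolar to cytoplasm ratio above vehicle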)
# Ratio of Nucleoli Translocation and Cytoplasm, AR (gene 367), sequence (P10275 whole entry, looked up): as above
# In short: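 U2OS cells expressing RFP-tagged human AR and GFP-tagged TIF2 were imaged by high-content fluorescence microscopy. The endpoint is the ratio of nucleolar to cytoplasmic red fluorescence, fitted for gain of signal relative to DMSO. Concentration-response spanned 0.195 to 50 uM final (0.5% DMSO).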
# [5] = CCTE_Simmons_MITO_basal_resp_rate: CCTE's HepG2 Seahorse XF Respirometric Screening Assay at Basal Respiratory State, Simmons Lab (AID 2284001); settings: actives raise or lower the signal
# In short: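 HepG2 cells were given test chemicals at 7 concentrations, 125 nM to 100 uM final, and oxygen consumption rate was read every 6 min (3 min mix, 3 min measure) over 72 min. Basal-phase OCR was fitted bidirectionally against DMSO.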
# [6] = CCTE_Simmons_MITO_max_resp_rate: CCTE's HepG2 Seahorse XF Respirometric Screening Assay at Maximal Respiratory State [uncoupled], Simmons Lab (AID 2284002); settings: actives raise or lower the signal
# In short: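 Maximal (FCCP-uncoupled) respiration rate in HepG2, from Seahorse kinetic OCR over 72 min at 6 min cycles. Compounds at 125 nM–100 uM final, 7 points, three biological replicates; both directions fit relative to DMSO.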
# [7] = CCTE_Simmons_MITO_inhib_resp_rate: CCTE's HepG2 Seahorse XF Respirometric Screening Assay at Inhibited Respiratory State [full ETC block], Simmons Lab (AID 2284006); settings: actives raise or lower the signal
# In short: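 Compound injected onto HepG2 cells (125 nM–100 uM final, 7 points); FCCP then rotenone/antimycin A added. Oxygen consumption read every 6 min (3 min mix, 3 min measure) for 72 min. Inhibited-state OCR fitted against DMSO.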
# [8] = CCTE_Simmons_MITO_viability: CellTiter-Glo Viability Assessment for CCTE's HepG2 Seahorse XF Respirometric Screening Assay [post-hoc], Simmons Lab (AID 2284007; active = hit-call score of the fitted dose curve at least 0.9, where 1 is the maximum)
# In short: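 After the Seahorse oxygen-consumption sequence (basal, FCCP, rotenone/antimycin A; 72 min total), HepG2 viability was scored as ATP content by bioluminescence. Chemicals ran at seven concentrations up to 100 uM final for 90 min.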
structure (smiles),measurement,setting,value
CCN(Cc1cccc(S(=O)(=O)O)c1)c1ccc(C(=C2C=CC(=[N+](CC)Cc3cccc(S(=O)(=O)O)c3)C=C2)c2ccccc2S(=O)(=O)[O-])cc1,outcome,[1],inactive
same,outcome,[2],inactive
CCCCCCCCCC(=O)O,outcome,[3],inactive
same,outcome,[4],inactive
same,AC50,[5],23.2 µM (active)
same,outcome,[6],inactive
same,outcome,[7],inactive
same,outcome,[8],inactive
CCCCCCCCCCCCO,outcome,[1],inactive
same,outcome,[2],inactive
O=C1O[C@H]([C@@H](O)CO)C(O)=C1O,outcome,[1],inactive
same,outcome,[2],inactive
CC(O)CC(C)(C)O (configuration not stated),outcome,[1],inactive
same,outcome,[2],inactive
CN(C)C(=O)C1(N2CCCCC2)CCN(CC[C@@]2(c3ccc(Cl)c(Cl)c3)CN(C(=O)c3ccccc3)CCO2)CC1,outcome,[5],inactive
same,outcome,[6],inactive
same,outcome,[7],inactive
same,AC50,[1],3.26 µM (active)
same,AC50,[2],3.28 µM (active)
O=C1CCC(C2CCCCC2)CC1,outcome,[5],inactive
same,outcome,[6],inactive
same,outcome,[7],inactive
same,outcome,[8],inactive
O=C(O)c1ccccc1C(=O)OCc1ccccc1,outcome,[3],inactive
same,outcome,[4],inactive
c1ccc2n[nH]nc2c1,outcome,[1],inactive
same,outcome,[2],inactive
CN1C(=O)CC[C@H]1c1cccnc1,outcome,[1],inactive
same,outcome,[2],inactive
O=c1[nH]sc2ccccc12,AC50,[1],0.0259 µM (active)
same,AC50,[2],0.0286 µM (active)
O=C(O)c1ccccc1-n1cc(C(=O)O)c(=O)c2cc(Nc3c(F)cc(F)cc3Cl)c(Cl)cc21,outcome,[1],inactive
same,outcome,[2],inactive
CCCCCCCCCCCO,AC50,[5],80.1 µM (active)
same,outcome,[6],inactive
same,outcome,[7],inactive
C[C@]12CC[C@@H]3c4ccc(O)cc4CC[C@H]3[C@@H]1CC[C@H]2O,AC50,[5],36.1 µM (active)
same,outcome,[6],inactive
same,outcome,[7],inactive
same,outcome,[8],inactive
same,outcome,[1],inactive
same,outcome,[2],inactive
CCCCCCCCN(C)CCCCCCCC,outcome,[3],inactive
same,outcome,[4],inactive
CC(=O)N1CCN(c2ccc(OC[C@H]3CO[C@](Cn4ccnc4)(c4ccc(Cl)cc4Cl)O3)cc2)CC1,AC50,[5],8.55 µM (active)
same,AC50,[6],12.7 µM (active)
same,AC50,[7],9.46 µM (active)
same,outcome,[8],inactive
same,outcome,[1],inactive
same,outcome,[2],inactive
CC1=CC(=O)/C(=C(/C)O)C(=O)O1,outcome,[1],inactive
same,outcome,[2],inactive
